Test results: PubChem BioAssay
Calls of active or inactive are those of the source.

Columns and labels:
Albumin (Bos taurus) = Albumin (Bos taurus) (UniProt P02769); test: compounds binding labelled BSA control protein – biochemical, small-molecule microarray, Alexa647 label, 635/667 nm fluorescence, artefact control for SMM control protein annotation, profiling panel (AID 1118); settings: BSA-A647 binding, fluorescence 635 nm, higher = more signal;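 note: score merges 667 nm emission intensity and signal-to-noise per printed compound spot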
[1] = probe aXIP binding to arrayed compounds – biochemical, NeuroSMM set, 635/667 nm fluorescence, primary screen (AID 1119); settings: small-molecule microarray, higher = more signal, called active from +8 up or from −8 down;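 note: probe is the protein aXip251-270 applied at 1 µg/mL to compound-printed slides; binding of probe to printed compounds measured as 667 nm fluorescence plus signal to noise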
[2] = probe aNOTCH3 binding on compound microarray – biochemical, small-molecule microarray, 635/667 nm fluorescence, primary screen (AID 1120); settings: higher = more signal;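 note: probe is a biotin-tagged antibody raised against NOTCH3 rather than NOTCH3 protein; score merges spot fluorescence near 667 nm with spot signal to noise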
[3] = probe aNOTCH2 binding on compound microarray – biochemical, small-molecule microarray, 635/667 nm fluorescence, primary screen (AID 1121); settings: higher = more signal;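 note: score merges feature fluorescence read at 667 nm with its signal to noise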
[4] = target: Carbonic anhydrase 2 (Homo sapiens) (UniProt P00918); test: compounds binding carbonic anhydrase 2 – biochemical, small-molecule microarray, Alexa647-labelled CAII, profiling panel (AID 1122); settings: CAII-A647 binding fluorescence, higher = more signal
[5] = COS7 lysate on small-molecule microarray, probe aHis, 635 nm (AID 1123); settings: COS7 cell lysate, fluorescence, higher = more signal;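 note: z-score combines 667nm fluorescence intensity with signal-to-noise per printed compound spot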
[6] = probe aLAP1 signal on lysate-treated microarray – cell lysate, small-molecule microarray, COS7 lysate, primary screen (AID 1124); settings: probe aLAP1, fluorescence, higher = more signal;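 note: lysate comes from COS7 cells expressing LAP1 and is applied at 0.3 µg/mL; score merges spot fluorescence near 667 nm with signal-to-noise over triplicate slides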
Sam68 (KHDRBS1) = test: compounds binding KHDRBS1 protein – biochemical, small-molecule microarray, 635 nm fluorescence, primary screen (AID 1125); settings: higher = more signal;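 note: score merges 667 nm channel intensity with signal to noise over triplicate slides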
[7] = system: Chordin-like protein 2 (CHRDL2); test: compounds binding chordin-like 2 – biochemical, small-molecule microarray, 635 nm fluorescence, primary screen (AID 1126); settings: fluorescence 635 nm, higher = more signal;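 note: printed compound slides probed with Chrdl2 protein at 4 µg/mL for 1 h at 4 C; score merges 667 nm emission intensity with signal to noise over three replicate slides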
[8] = target: Concanavalin-A (Canavalia ensiformis) (UniProt P02866); test: compounds binding concanavalin A lectin – biochemical, small-molecule microarray, Alexa647 label, 635 nm, artefact control for SMM control protein annotation, primary screen (AID 1127); settings: ConA-A647 binding fluorescence, higher = more signal;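 note: z combines 667 nm emission intensity with signal-to-noise across three replicate slides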
[9] = compounds binding Alexa647 anti-His antibody – biochemical, small-molecule microarray, 635 nm fluorescence, artefact control for SMM control protein annotation, primary screen (AID 1128); settings: higher = more signal;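 note: score merges feature fluorescence with signal-to-noise for each printed compound spot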
[10] = system: Human papillomavirus type 1a E7 protein (residues 1-88); test: HPV1a E7 small-molecule binders, primary screen, biochemical, small-molecule microarray, residues 1-88, 635 nm (AID 1129); settings: small-molecule microarray binding, fluorescence 635 nm; higher = more signal
[11] = target: Focal adhesion kinase 1 (Homo sapiens) (UniProt Q05397); test: PTK2 protein binding on printed compound slides – biochemical, small-molecule microarray, 635/667 nm fluorescence, BSA, DTT, primary screen (AID 1130); settings: 635 nm fluorescence, higher = more signal;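 note: composite of spot emission at 667 nm and signal to noise over triplicate slides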
[12] = system: Fibrinogen (Alexa647-labelled); test: Alexa647-fibrinogen binding to printed small molecules – biochemical, small-molecule microarray, 635/667 nm fluorescence, artefact control for SMM control-protein annotation, profiling panel (AID 1131); settings: fibrinogen-A647 binding fluorescence, higher = more signal;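 note: z-score merges 667 nm fluorescence with per-spot signal-to-noise over triplicate slides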
[13] = target: Follistatin (Homo sapiens) (UniProt P19883); test: FST protein binding to printed compounds – biochemical, small-molecule microarray, 635/667 nm fluorescence, primary screen (AID 1132); settings: 635 nm fluorescence, higher = more signal
[14] = target: Fibroblast growth factor 2 (Homo sapiens) (UniProt P09038); test: basic fibroblast growth factor binding to printed compounds – biochemical, small-molecule microarray, 635/667 nm fluorescence, primary screen (AID 1133); settings: FGF2, fluorescence 635/667, higher = more signal
[15] = JC-1 mitochondrial potential readout, lung cancer cells – cell-based, A549, JC-1 fluorescence, basal, 24 h, 100 nL, profiling panel (AID 1138); settings: higher = more signal;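 note: A549 lung adenocarcinoma cells under basal conditions with no added stimulus; test concentration not given here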
Lefty1 = Lefty1 protein binding to printed compounds – biochemical, small-molecule microarray, 635/667 nm fluorescence, primary screen (AID 1139); settings: fluorescence 635/667, higher = more signal
[16] = system: wheat germ agglutinin (Triticum aestivum), Alexa647-labelled; test: Alexa647-WGA lectin binding to printed small molecules – biochemical, small-molecule microarray, 635/667 nm fluorescence, artefact control for SMM control-protein annotation, profiling panel (AID 1140); settings: WGA-A647 binding, 635 nm fluorescence, higher = more signal;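 note: score merges 667 nm feature emission with signal to noise over triplicate slides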
[17] = target: Luciferin 4-monooxygenase (Photinus pyralis) (UniProt P08659); test: inhibition of purified Photinus pyralis luciferase – biochemical, luminescence, purified enzyme, 2006 set, primary screen (AID 1141); settings: purified firefly luciferase, SteadyGlo luminescence, 30 min; higher = more signal, called active from +8 up or from −8 down;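 note: cell-free assay with purified firefly luciferase at 100 ng per well in PBS; test concentration not given here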
Chain of Luciferin 4-monooxygenase (Photinus pyralis) (P08659 whole entry, looked up): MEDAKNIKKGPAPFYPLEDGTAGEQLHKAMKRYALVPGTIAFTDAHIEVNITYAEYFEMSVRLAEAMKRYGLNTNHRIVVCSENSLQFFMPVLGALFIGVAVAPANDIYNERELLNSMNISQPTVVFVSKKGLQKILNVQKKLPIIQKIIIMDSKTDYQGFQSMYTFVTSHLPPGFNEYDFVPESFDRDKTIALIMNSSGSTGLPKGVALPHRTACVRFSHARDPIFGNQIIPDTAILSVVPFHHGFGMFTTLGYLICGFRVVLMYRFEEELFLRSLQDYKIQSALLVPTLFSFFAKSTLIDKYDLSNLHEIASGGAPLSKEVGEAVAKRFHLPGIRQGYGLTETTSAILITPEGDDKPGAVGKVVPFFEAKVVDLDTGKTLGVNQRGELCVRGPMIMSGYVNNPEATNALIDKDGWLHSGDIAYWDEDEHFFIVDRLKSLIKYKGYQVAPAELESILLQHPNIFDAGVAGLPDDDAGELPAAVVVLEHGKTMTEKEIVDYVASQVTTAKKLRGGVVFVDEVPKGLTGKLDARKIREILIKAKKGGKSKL

Chain of Follistatin (Homo sapiens) (P19883 whole entry, looked up): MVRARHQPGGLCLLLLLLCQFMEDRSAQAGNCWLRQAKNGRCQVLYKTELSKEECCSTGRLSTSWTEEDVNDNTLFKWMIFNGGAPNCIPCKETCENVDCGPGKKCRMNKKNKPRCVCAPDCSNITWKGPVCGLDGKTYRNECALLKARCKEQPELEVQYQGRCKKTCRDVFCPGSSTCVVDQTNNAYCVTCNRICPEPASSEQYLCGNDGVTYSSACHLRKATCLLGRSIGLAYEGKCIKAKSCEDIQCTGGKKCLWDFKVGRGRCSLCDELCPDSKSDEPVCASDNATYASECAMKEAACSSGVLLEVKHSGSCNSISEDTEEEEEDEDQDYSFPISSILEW
Chain of Fibroblast growth factor 2 (Homo sapiens) (P09038 whole entry, looked up): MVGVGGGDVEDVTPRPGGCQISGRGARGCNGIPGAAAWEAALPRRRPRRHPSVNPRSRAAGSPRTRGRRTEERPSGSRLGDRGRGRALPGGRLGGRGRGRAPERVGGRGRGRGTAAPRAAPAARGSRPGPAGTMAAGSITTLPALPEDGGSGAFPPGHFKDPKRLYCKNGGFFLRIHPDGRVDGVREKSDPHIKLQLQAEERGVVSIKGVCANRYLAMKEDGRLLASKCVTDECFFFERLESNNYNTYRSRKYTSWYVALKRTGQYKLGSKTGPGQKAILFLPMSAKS
Chain of Concanavalin-A (Canavalia ensiformis) (P02866 whole entry, looked up): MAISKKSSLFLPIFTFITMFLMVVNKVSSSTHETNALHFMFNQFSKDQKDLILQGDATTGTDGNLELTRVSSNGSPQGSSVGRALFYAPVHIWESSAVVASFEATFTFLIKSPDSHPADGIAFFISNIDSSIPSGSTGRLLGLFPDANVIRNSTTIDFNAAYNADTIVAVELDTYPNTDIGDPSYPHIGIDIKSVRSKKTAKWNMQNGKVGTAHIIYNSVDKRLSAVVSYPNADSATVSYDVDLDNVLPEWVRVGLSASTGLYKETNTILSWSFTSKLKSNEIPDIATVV
Chain of Albumin (Bos taurus) (P02769 whole entry, looked up): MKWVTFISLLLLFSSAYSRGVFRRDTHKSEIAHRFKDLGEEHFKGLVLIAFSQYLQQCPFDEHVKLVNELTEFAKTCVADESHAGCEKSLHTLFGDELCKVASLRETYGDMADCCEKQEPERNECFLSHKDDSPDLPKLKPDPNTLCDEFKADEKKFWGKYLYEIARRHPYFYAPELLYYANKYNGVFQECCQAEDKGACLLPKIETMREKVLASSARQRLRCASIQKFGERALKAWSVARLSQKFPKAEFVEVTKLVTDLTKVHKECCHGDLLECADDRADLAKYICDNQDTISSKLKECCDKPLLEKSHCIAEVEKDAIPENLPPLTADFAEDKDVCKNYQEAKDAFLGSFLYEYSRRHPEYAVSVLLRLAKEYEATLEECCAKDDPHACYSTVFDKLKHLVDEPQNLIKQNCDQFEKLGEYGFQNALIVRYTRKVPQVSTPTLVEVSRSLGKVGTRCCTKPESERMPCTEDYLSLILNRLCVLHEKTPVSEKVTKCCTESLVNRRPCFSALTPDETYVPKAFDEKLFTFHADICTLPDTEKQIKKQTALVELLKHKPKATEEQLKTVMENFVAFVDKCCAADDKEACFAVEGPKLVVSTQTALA
Chain of Focal adhesion kinase 1 (Homo sapiens) (Q05397 whole entry, looked up): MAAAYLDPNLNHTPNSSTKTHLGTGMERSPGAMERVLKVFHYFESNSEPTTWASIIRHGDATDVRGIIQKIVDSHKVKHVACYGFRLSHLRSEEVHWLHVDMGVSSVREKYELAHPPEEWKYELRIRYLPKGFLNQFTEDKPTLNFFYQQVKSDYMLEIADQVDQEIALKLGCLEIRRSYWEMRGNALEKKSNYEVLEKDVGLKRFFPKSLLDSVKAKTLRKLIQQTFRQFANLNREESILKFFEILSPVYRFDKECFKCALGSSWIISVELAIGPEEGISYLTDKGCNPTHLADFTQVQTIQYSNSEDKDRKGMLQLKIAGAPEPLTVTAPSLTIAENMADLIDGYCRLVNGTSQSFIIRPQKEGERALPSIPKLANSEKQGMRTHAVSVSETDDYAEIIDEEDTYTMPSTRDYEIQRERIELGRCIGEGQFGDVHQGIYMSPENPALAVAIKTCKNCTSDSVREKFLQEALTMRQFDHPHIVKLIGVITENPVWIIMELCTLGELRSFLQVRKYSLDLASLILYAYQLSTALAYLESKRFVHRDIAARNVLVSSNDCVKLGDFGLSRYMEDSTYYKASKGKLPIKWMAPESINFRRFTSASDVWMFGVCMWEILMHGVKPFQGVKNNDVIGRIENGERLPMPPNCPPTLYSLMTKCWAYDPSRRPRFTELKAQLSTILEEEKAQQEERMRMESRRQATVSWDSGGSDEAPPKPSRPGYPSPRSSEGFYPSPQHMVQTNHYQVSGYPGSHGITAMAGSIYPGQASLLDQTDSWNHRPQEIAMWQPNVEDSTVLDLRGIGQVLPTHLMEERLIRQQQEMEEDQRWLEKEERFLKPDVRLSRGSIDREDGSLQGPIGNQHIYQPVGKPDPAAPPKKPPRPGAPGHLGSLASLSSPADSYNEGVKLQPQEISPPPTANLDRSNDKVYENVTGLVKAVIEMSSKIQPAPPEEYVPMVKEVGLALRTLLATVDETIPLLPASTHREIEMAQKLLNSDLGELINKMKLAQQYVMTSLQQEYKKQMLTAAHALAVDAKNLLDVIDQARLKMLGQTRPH

Row | SMILES | composite z-score (Albumin (Bos taurus)) | composite Z-score [1] | composite z-score [2] | composite z-score [3] | composite z-score [4] | composite z-score [5] | composite z-score [6] | composite z-score (Sam68 (KHDRBS1)) | composite z-score [7] | composite z-score [8] | composite z-score [9] | composite z-score [10] | composite z-score [11] | composite z-score [12] | composite z-score [13] | composite z-score [14] | z-score [15] | composite z-score (Lefty1) | composite z-score [16] | z-score [17]
1 | CCc1cc2c(nc1CC)CCN(CCC(C)=NO[C@H](C)c1cn([C@H](CO)Cc3ccccc3)nn1)C2 | 0.867 | -0.51 (inactive) | 0.189 | -0.101 | 0.0934 | 0.287 | 0.022 | 0.708 | 0.357 | -0.0875 | 1.08 | 0.282 | 0.119 | 0.408 | 0.672 | 0.884 | 0.085 | 0.531 | 0.55 | -0.378 (inactive)
2 | CO[C@H]1COC(=O)CCC[C@@H](C)[C@H](OC)COC(=O)[C@@H]2CCCN2C(=O)CC=C[C@@H]1C | -0.695 | 0.215 (inactive) | -0.0074 | -0.132 | -0.465 | -0.776 | 0.324 | -0.113 | 1.46 | -0.232 | -0.278 | -0.779 | -0.682 | -0.759 | 1.33 | 1.18 | -0.738 | 1.44 | -0.207 | 1.19 (inactive)
3 | CC(CCC(=O)OC[C@H]1O[C@H](C#Cc2ccccc2)C=C[C@@H]1Oc1ccc(C)cc1)=NO[C@H](C)c1cn([C@H](CO)Cc2ccccc2)nn1 | 0.276 | 0.392 (inactive) | -0.0847 | -0.0966 | -0.0419 | 0.757 | 0.0395 | 1.12 | 0.569 | 0.79 | 0.126 | 0.921 | 0.648 | 0.856 | 0.6 | 0.52 | 0.6 | 0.724 | 0.442 | -0.085 (inactive)
4 | O=C(NN=C1C[C@@H](O)[C@@H](O)[C@@H]2[C@@H]3C(=O)N(C4CCCCC4)C(=O)[C@@H]3CC[C@H]12)OCc1ccccc1 | 0.885 | -0.229 (inactive) | 0.273 | 0.179 | 0.0928 | 0.206 | 0.947 | -0.337 | 0.209 | -0.465 | -0.156 | -0.387 | -0.132 | -0.195 | -0.516 | -0.443 | 0.293 | -0.422 | 0.505 | -0.0704 (inactive)
5 | C=CC[C@@H]1C=C[C@H](ON=C2[C@H]3CCn4c(=O)n(-c5ccccc5)c(=O)n4[C@H]3[C@H](O)[C@@H]3O[C@H]23)[C@@H](CO)O1 | 0.127 | -0.227 (inactive) | -0.172 | -0.101 | 0.256 | -0.143 | -0.208 | -0.862 | 0.564 | 0.535 | 3.31 | -0.542 | -0.118 | 0.626 | 0.489 | 0.095 | -0.544 | 0.96 | -0.0168 | 0.845 (inactive)
